# This is a sample that favours compounds with a hit; in the whole collection about 4.1% have one here.
# hcDAF12 agonist = H. contortus DAF-12 activation, primary screen; AID 652067; HEK293 hcDAF-12 lit1-tk-luc reporter, luminescence; 0% DMSO, 100% Δ7-dafachronic acid; activation, % at 6.8 µM; actives 1.4% (n = 370,000);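 active means activation above the mean of all tested compounds plus 3 SD, cut at about 5.5% in these data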;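 further: 100% = response to 3 µM Δ7-dafachronic acid high control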
# hgDAF-12 ag = agonists of H. glycines DAF-12 nuclear receptor; HEK293 GAL4-hgDAF12 UAS-luciferase reporter, agonist luminescence; normalized to butyrate control; activation, % at 6.8 µM; actives 1.8% (n = 370,000); AID 687014;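 active means activation above a cutoff set at the mean of all screened compounds plus 3 SD, cut at about 10% in these data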;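 further: 0% = DMSO wells and 100% = sodium butyrate wells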
# ssDAF12 agonist = activates DAF-12 receptor from parasite S. stercoralis; actives 1% (n = 370,000); HEK293 ssDAF-12/GRIP1 lit1-tk-luc reporter, luminescence; % of 3 µM dafachronic acid response; AID 652126; activation, % at 6.8 µM;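 active means activation above the mean over all tested compounds plus 3 SD, cut at about 0.9% in these data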;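 further: 0% = DMSO-only wells and 100% = 3 µM delta7-dafachronic acid wells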
# DAX1 inh-1 = inhibitors of human orphan nuclear receptor DAX1 (NR0B1) | actives 0.99% (n = 340,000) | inhibition, % at 6.75 µM | HEK293 Gal4-DAX1 luciferase reporter, luminescence | P51843;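 active means inhibition above the mean over all tested compounds plus 3 SD, cut at about 4.2% in these data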;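 further: 0% = DAX1-transfected cells with DMSO and 100% = empty-vector control cells with DMSO; inhibition shows as a rise in luminescence from relieved DAX1 repression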
# DAX1 inh-2 = blocks DAX1 repression of SF-1 activated StAR promoter; inhibition, % at 6.8 µM; actives 1.1% (n = 370,000); HEK293T StAR-luciferase reporter, SF-1/DAX-1 repression relief; AID 652010;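 active means inhibition above the mean over all tested compounds plus 3 SD, cut at about 3.6% in these data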;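 further: 0% = DAX-1 cells with DMSO and 100% = cells lacking DAX-1 with DMSO; higher inhibition means more luminescence from relief of DAX-1 repression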
# LXRb hcDAF ctr = LXR-beta agonism as hcDAF-12 counter-screen; HEK293 Gal4-LXR tk-luc reporter, luminescence, 24 h; normalized: DMSO 0%, positive control 100%; shares compounds with hcDAF12 agonist; AID 743027; 3,400 tested, under 10 active; activation, % at 6.8 µM;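 active means mean percent activation of the reporter above a cutoff set as the average over tested compounds plus their standard deviation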
# Target sequence (P55055 whole entry, looked up, the tested form may be a part): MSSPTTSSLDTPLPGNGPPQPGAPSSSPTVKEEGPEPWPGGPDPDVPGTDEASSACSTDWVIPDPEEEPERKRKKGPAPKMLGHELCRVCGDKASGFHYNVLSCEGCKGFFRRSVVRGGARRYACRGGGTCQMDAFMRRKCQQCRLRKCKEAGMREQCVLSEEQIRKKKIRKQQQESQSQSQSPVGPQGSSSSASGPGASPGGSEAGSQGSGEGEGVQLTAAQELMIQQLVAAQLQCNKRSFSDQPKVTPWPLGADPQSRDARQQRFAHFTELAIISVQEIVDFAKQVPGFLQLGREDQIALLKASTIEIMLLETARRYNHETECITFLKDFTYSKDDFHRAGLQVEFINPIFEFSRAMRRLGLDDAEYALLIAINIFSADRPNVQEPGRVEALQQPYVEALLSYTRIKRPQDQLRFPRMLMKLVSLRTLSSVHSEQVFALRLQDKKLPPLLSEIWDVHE
# hcDAF12 conf = hcDAF-12 agonism, confirmation assay; activation, % at 6.8 µM; shares compounds with hcDAF12 agonist; actives 61% (n = 3,400); HEK293 hcDAF-12 lit1-tk-luc reporter, luminescence; % of Δ7-dafachronic acid response;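 active means mean activation across triplicate tests above the threshold derived from the earlier primary screen, cut at about 5.5% in these data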;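 further: 0% = DMSO only wells and 100% = 3 µM Δ7-dafachronic acid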
# * = called active by the depositor; . = no result shown.
SMILES,hcDAF12 agonist,hgDAF-12 ag,ssDAF12 agonist,DAX1 inh-1,DAX1 inh-2,LXRb hcDAF ctr,hcDAF12 conf
O=C(CSc1nnc(-c2cccc(F)c2)o1)N1CCOCC1,-2,-3,-1,2,0,.,.
CC(C)OC(=O)CSc1nnc2c3ccccc3n(C)c2n1,3,0,-1,0,0,.,.
N#Cc1ccccc1S(=O)(=O)N1CCN(C(=O)c2cn(-c3ccccc3)nc2-c2cccnc2)CC1,0,0,-1,-1,-2,.,.
CC(C)CSc1nnc2c3ccccc3n(C)c2n1,14*,10,1.6*,10*,2,1,11*
C/C(=N\NC(=O)c1ccccc1O)c1cccc(NC(=O)c2ccccc2)c1,7.0*,9,1.3*,3,0,0,5
COc1ccc(C=Cc2ccc3ccccc3n2)c(OC)c1,0,-8,-2,1,-2,.,.
CN(C)c1cccc(/C=C(\C#N)c2ccccc2)c1,7.1*,19*,1.2*,0,-1,2,9.0*
CCc1nc2ccc(C(=O)NCCOc3ccc(OC)cc3)cn2c1N(CC)Cc1ccc(OC)c(OC)c1,-3,-1,-2,.,-1,.,.
Fc1cccc(Cc2c(-c3ccco3)nc3c4ccccc4ccn23)c1,6.7*,13*,3.7*,.,4,1,9.5*
Cc1ccccc1NC(=O)C(=O)Nc1ccccc1C,8.3*,9,0,2,1,1,5
CCC(C)c1ccc(Nc2ncccc2C#N)cc1 (configuration not stated),7.7*,7,0,1,0,1,8.6*
C[C@@H]1CN([C@@H](C)CO)C(=O)c2cc(C#Cc3ccccc3)cnc2O[C@@H]1CN(C)Cc1ccccn1,-1,-1,-1,-1,2,.,.
Nc1nnc(SCC(=O)OCC(=O)c2ccccc2Br)s1,-2,4,-1,0,0,.,.
CC(=O)c1c(C)[nH]c(C(=O)OCC(=O)Nc2ccc(Cl)c(S(=O)(=O)N(C)C)c2)c1C,-5,-13,-3,-3,-2,.,.
CCCc1nc2c(C)cc(Br)cn2c1Cc1ccc(C)cc1,7.4*,5,0,.,0,0,10*
Cc1ccc(NCc2nc3ccccc3n2C)cc1C,13*,13*,1.7*,3,3,1,8.2*
CNc1ccccc1/C(O)=C(\C#N)C(=O)NCc1cccc2ccccc12,-2,-1,-1,.,0,.,.
OCC(O)/C=N/Nc1nc2ccccc2s1 (configuration not stated),4,4,-1,0,0,.,.
COc1ccc(NCc2nc3ccccc3n2C)cc1,10.0*,12*,2.4*,5.6*,2,1,12*
c1coc(-c2nc3c4ccccc4ccn3c2Cc2ccsc2)c1,7.4*,12*,1.6*,.,3,1,15*
c1cncc(-c2nc(-c3ccc4c(c3)OCO4)cs2)c1,6.8*,12*,0,1,2,1,5
Nc1c2c(nc3cccc(Cl)c13)N(c1ccccc1)CC2,7.2*,0,1.1*,1,0,0,7.4*
Cc1cccc(-c2nnc(SCC(=O)N3CCOCC3)o2)c1,6.8*,7,0,3,1,0,3
c1cncc(-c2nc3ccccc3o2)c1,-1,1,-1,0,1,.,.
Oc1c(N=Nc2ccc(F)cc2)ccc2ccccc12,7.4*,10,0,3,1,2,12*
SMILES,hcDAF12 agonist,hgDAF-12 ag,ssDAF12 agonist,DAX1 inh-1,DAX1 inh-2,LXRb hcDAF ctr,hcDAF12 conf
Cc1ccnc2ccc(-c3nc4ccccc4o3)cc12,7.8*,13*,1.0*,2,1,1,12*
Fc1cccc(Cl)c1/C=C/c1cnc2ccccc2n1,20*,16*,2.0*,2,3,2,22*
CCOC(=O)Cn1cc(CN2CCS(=O)(=O)N(Cc3ccc(Cl)cc3)C(C(=O)OC)C2)nn1 (configuration not stated),-1,1,-1,.,-1,.,.
COc1ccccc1/C=C1\Oc2cc(OC(=O)N3CCOCC3)ccc2C1=O,-1,0,-1,2,0,.,.
CSc1ccc(/C=N/NC(=O)c2ccc(C)c(C)c2)cc1,-1,1,-1,1,0,.,.
C=CCn1c(C)nnc1SCC(=O)Nc1nc(C)c(C(=O)N(C)C)s1,7.3*,3,-1,2,0,0,1
Cc1ccc(CN2C(C(=O)NC3CCCC3)CSCCS2(=O)=O)cc1 (configuration not stated),1,3,-1,.,0,.,.
COc1ccccc1Nc1ncc(-c2cccs2)s1,11*,9,1.3*,3,2,1,15*
Cc1ccc(NC(=O)NCc2nc3ccccc3n2C)cc1,1,1,0,1,0,.,.
CN1CCc2c1nc1ccccc1c2N (tested in a mixture with another compound),3,1,0,1,0,.,.
COCCCNC(=O)C[C@H]1C[C@@]2(C(=O)OC)C(=C[C@H](COCc3ccccc3)O[C@@H]2C)N(Cc2cccc3ccccc23)C1=O,-2,-4,-1,.,-1,.,.
O=[N+]([O-])c1ccccc1CSc1nc2ccccc2o1,6.7*,6,0,-1,1,0,3
COc1ccc(CN=C2NN=C(c3ccc(Cl)cc3)CS2)cc1,1,1,-1,-1,0,.,.
Clc1cccc(Cc2c(-c3ccco3)nc3c4ccccc4ccn23)c1,2,2,0,.,1,.,.
CCC1CCC(NC(=O)Nc2cccc(OC)c2)CC1 (configuration not stated),12*,19*,-1,3,3,1,6.2*
COC(=O)c1ccccc1NC(=O)CN(c1c(C)cccc1C)S(C)(=O)=O,18*,11*,1.0*,-1,1,0,0
Cc1ccc2nc(-c3ccccc3)c(Cc3cccc(Cl)c3)n2c1,1,7,0,.,1,.,.
COc1ccccc1-c1nnc(SCC(=O)N2CCOCC2)o1,10*,9,1.1*,2,3,0,11*
CN(C)c1ccc(NC(=O)CCN2C(=O)c3cccc([N+](=O)[O-])c3C2=O)cc1,7.0*,0,0,1,0,0,1

# From PubChem
